The values that follow come from the supplement of paper PMC10849652.

The full data set covers some 8,800 targets. This sample favours those with a hit. About 0.5% of all pairs of compound and target were hits. A number with no mark means an inactive call.

UniProt Q8NA72, sequence (Q8NA72 whole entry, looked up): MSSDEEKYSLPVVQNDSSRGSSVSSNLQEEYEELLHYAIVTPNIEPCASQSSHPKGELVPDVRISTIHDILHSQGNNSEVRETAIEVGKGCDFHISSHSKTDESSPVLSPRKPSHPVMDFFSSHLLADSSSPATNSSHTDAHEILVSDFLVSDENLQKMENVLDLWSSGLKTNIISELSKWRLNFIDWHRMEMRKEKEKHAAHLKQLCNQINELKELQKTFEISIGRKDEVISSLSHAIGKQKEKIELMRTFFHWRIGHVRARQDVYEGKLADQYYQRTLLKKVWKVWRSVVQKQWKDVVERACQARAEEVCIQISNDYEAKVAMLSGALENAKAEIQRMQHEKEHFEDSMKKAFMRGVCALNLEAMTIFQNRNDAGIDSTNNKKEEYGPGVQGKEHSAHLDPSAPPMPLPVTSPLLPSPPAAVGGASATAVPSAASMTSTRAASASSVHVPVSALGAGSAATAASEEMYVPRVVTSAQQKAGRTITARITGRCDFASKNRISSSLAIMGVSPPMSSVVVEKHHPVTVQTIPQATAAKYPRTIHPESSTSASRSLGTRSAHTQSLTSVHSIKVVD
UniProt Q8IZ21, sequence (Q8IZ21 whole entry, looked up): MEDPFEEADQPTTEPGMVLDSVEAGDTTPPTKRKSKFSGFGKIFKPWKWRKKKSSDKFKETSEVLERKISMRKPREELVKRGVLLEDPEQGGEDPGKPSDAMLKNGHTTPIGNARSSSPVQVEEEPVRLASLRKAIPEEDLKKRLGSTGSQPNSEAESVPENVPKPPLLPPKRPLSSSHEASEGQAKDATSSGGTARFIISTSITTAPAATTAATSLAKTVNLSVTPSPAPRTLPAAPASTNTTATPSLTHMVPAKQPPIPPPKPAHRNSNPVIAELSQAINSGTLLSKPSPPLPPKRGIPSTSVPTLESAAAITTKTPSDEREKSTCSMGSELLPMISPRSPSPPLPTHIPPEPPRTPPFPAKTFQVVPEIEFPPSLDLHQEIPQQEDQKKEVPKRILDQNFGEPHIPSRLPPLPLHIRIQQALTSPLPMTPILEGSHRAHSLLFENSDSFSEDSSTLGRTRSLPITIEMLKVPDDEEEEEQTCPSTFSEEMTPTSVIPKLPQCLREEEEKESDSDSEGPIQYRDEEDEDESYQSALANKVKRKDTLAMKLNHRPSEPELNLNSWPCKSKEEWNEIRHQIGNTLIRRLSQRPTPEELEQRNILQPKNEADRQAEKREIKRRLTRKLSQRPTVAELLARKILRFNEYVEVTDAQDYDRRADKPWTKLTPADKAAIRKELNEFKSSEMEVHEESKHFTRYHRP
UniProt Q6P996, sequence (Q6P996 whole entry, looked up): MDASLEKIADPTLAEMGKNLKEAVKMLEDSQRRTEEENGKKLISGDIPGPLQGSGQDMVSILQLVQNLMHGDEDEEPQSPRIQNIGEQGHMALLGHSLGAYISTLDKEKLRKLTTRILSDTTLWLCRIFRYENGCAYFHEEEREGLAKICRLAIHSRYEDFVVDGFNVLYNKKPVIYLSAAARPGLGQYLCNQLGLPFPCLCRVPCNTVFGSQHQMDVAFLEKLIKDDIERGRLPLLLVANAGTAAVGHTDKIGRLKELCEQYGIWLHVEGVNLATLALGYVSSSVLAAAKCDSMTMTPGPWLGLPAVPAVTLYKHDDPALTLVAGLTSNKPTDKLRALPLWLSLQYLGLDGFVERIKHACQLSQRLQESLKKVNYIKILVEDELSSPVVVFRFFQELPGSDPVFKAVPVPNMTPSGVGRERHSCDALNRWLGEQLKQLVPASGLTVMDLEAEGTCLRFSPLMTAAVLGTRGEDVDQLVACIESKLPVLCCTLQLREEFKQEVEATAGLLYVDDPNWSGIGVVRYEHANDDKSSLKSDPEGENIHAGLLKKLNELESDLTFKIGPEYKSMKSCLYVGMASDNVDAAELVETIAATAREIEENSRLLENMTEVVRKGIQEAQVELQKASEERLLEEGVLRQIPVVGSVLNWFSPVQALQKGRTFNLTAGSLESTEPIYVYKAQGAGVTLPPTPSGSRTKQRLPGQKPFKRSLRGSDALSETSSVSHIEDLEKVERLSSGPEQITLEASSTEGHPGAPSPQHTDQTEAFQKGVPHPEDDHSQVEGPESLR
UniProt Q05397, sequence (Q05397 whole entry, looked up): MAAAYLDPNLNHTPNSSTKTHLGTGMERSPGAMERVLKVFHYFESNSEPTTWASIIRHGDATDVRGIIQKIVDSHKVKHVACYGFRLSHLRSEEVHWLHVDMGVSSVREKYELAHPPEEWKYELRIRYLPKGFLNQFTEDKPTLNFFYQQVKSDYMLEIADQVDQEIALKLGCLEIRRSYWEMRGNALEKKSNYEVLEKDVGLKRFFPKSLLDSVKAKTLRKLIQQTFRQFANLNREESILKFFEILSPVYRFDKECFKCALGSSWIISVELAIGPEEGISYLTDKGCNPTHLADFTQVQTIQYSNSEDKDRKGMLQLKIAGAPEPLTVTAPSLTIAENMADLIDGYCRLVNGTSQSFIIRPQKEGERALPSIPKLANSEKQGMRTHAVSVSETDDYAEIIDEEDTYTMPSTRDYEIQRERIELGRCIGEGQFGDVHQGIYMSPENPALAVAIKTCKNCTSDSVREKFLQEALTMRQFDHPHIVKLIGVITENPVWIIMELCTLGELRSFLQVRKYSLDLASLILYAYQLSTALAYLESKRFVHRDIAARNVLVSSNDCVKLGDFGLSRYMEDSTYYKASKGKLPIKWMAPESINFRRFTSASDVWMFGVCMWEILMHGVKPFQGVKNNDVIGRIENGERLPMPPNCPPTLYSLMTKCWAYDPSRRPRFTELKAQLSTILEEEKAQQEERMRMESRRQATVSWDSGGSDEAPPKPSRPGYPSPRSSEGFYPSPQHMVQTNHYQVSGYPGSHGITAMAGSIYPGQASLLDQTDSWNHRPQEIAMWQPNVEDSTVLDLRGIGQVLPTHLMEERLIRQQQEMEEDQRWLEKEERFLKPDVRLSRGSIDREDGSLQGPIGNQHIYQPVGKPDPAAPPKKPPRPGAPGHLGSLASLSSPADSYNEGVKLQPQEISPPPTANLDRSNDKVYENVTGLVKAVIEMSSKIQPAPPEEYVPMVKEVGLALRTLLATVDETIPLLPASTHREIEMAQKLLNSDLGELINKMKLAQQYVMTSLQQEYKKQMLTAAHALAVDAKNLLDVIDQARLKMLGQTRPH
UniProt Q9Y5K3, sequence (Q9Y5K3 whole entry, looked up): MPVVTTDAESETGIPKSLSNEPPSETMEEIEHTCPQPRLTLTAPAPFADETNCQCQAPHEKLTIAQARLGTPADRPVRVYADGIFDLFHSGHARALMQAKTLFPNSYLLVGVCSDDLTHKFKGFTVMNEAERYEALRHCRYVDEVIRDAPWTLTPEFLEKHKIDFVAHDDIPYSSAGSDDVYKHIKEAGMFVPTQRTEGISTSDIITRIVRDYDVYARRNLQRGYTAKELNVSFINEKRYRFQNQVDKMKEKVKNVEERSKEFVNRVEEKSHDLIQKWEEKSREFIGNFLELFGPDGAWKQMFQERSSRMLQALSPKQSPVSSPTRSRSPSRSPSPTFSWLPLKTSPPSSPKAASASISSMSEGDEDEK
UniProt P15735, sequence (P15735 whole entry, looked up): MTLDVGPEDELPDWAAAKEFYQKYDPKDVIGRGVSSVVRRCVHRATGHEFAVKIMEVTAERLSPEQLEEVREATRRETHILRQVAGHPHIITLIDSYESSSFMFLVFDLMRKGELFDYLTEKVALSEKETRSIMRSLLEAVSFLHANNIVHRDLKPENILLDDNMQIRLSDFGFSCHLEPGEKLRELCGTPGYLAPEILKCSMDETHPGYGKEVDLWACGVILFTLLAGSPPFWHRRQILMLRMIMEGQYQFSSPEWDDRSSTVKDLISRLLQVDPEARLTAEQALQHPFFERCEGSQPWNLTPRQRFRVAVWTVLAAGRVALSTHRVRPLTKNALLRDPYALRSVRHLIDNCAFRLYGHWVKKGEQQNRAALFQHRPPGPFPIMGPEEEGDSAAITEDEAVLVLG
UniProt P17706, sequence (P17706 whole entry, looked up): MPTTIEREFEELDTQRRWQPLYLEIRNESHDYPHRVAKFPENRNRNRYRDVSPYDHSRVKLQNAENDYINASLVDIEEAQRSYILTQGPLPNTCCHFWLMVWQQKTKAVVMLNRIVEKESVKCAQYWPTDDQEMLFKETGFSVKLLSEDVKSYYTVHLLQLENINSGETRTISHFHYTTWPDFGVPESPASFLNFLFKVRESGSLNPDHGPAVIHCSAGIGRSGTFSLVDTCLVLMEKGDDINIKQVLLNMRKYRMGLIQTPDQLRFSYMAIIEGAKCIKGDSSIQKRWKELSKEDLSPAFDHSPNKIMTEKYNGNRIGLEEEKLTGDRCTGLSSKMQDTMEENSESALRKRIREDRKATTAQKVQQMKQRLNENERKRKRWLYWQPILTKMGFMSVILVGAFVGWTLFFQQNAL
UniProt P14314, sequence (P14314 whole entry, looked up): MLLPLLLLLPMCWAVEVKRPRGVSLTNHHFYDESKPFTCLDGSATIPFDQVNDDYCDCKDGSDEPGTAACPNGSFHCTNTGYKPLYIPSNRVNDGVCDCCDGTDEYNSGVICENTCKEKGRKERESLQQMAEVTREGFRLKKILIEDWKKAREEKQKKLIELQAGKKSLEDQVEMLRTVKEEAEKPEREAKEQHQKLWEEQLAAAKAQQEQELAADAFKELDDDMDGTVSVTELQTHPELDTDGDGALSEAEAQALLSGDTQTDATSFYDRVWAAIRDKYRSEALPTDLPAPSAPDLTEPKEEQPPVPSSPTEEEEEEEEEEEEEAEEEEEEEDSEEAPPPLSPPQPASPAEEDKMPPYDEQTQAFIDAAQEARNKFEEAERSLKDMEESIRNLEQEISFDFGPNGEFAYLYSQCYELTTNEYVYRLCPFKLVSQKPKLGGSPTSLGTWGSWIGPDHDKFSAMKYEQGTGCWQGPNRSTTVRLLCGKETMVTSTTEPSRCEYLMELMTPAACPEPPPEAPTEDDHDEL
UniProt Q93096, sequence (Q93096 whole entry, looked up): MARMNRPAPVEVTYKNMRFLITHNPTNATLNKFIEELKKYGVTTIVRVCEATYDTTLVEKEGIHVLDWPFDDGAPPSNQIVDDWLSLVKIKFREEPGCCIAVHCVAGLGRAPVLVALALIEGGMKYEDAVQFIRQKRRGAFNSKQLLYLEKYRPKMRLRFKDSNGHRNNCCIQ

Compound in this assay: CN1CCN(CCOc2cc(OC3CCOCC3)c3c(Nc4c(Cl)ccc5c4OCO5)ncnc3c2)CC1 [saracatinib]
In words: log2 fold change, soluble protein after heating vs DMSO (PISA); higher = thermal stabilisation; K562 lysate, 10 uM; active = over 0.2 and 3.5 SD of the protein, either way, in both replicates (recomputed). The procedure, abridged: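 Quantification was by TMTpro 16plex LC-MS/MS with equalised channel sums, applied to the supernatant after 21,000xg for 90 min. Samples were crude K562 extract at 1 mg/mL protein in PBS pH 7.4 with 1 mM MgCl2, treated with 10 μM compound for 30 min, heated for 3 min across 48°C-58°C, pooled and brought to 0.5% NP-40 at 4°C. Values are log-two fold changes in thermal stability relative to solvent controls, from duplicates.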
Regarding PDCD10 (UniProt Q9BUL8), the log2 fold change was 0.016.
The same measure for PGPEP1 (UniProt Q9NXJ5): 0; for PRIM1 (UniProt P49642): -0.002.
The same measure for PPP1R8 (UniProt Q12972): -0.038; for PELO (UniProt Q9BRX2): -0.001.
Consider PDCD6IP isoform 2 (UniProt Q8WUM4), for which the log2 fold change is 0.011.
Take PTGES2 (UniProt Q9H7Z7): the log2 fold change was -0.029.
Then PYURF (UniProt Q96I23), with -0.013; and PMPCA (UniProt Q10713), with -0.024.
As to POLA1 (UniProt P09884), the log2 fold change was -0.003.
Then PHKG2 (UniProt P15735), with 0.062; and PRKACB isoform 2 (UniProt P22694), with 0.012.
Then POLB (UniProt P06746), with 0.033; and PTPN1 (UniProt P18031), with 0.022.
PRPH isoform 2 (UniProt P41219): the log2 fold change is 0.071.
PKN1 isoform 2 (UniProt Q16512): the log2 fold change is 0.002.
Then PPP4R2 (UniProt Q9NY27), with -0.007; and PEF1 (UniProt Q9UBV8), with -0.025.
Then PXMP4 (UniProt Q9Y6I8), with 0.036.
Then POLR3E (UniProt Q9NVU0), with 0.017; and PRKRA (UniProt O75569), with 0.03.
Consider PTK2 (UniProt Q05397), for which the log2 fold change is -0.023.
Then PLIN2 (UniProt Q99541), with 0.019; and PHACTR4 isoform 2 (UniProt Q8IZ21), with 0; and PTGR2 (UniProt Q8N8N7), with -0.021.
Then PRMT5 (UniProt O14744), with -0.032; and PCYT1B (UniProt Q9Y5K3), with 0.012.
Take POC5 (UniProt Q8NA72): the log2 fold change is -0.087.
The same measure for PFKP (UniProt Q01813): 0.008; for PDF (UniProt Q9HBH1): 0.032; for PYCR2 (UniProt Q96C36): -0.012.
Then PDE2A (UniProt O00408), with -0.042.
As for PRKACA (UniProt P17612), the log2 fold change was -0.075.
Then PTPN2 (UniProt P17706), with -0.052.
In the case of PPFIA2 (UniProt O75334), the log2 fold change was -0.016.
Regarding PTP4A1 (UniProt Q93096), the log2 fold change is 0.001.
Then PDXDC1 (UniProt Q6P996), with -0.005.
The same measure for PRKCSH isoform 2 (UniProt P14314): 0.022; for POLD3 (UniProt Q15054): 0.028.
